# From PubChem BioAssay (NCATS)
# Records with an inconclusive call do not appear. Calls of active or inactive are those of the source. Calls follow the shape of the full dose curve. Residues, ends and D or L forms follow the SMILES beside them. *: point of attachment. Hexanoyl = CCCCCC(=O)*
# Assay: qHTS for inhibitors of Rabies Virus screened against the NCATS CANVASS Library (AID 1347402); also: 0% is about no effect
# Conditions: Rabies virus infection cell assay; series mostly up to 45.9 µM; activity change, negative = inhibition: at the top concentration
row,Compound,"activity change, negative = inhibition"
1,C1=C2CCCN[C@@H]2[C@@H]2CCN3CCCC[C@@H]3[C@H](C1)C2,-19.2% (inactive)
2,CO[C@@H](C[C@@H](C)[C@@H](O)/C=C/C=C/CNC(=O)C(C)(C)[C@H](O)\C(C)=C/C=C\C=C\Cc1cnco1)[C@]1(O)[C@@H](C)C(=O)N(C)[C@@]12COC2=O,2.02% (inactive)
3,C/C=C(/CO)C(=O)O[C@@H]1[C@H](O)[C@@H](C(=O)OC)O[C@@H]2C[C@H]3OC(n4cnc5c(N)ncnc54)[C@H](OC)[C@H]3O[C@@]12O (stereo partly specified),26% (inactive)
4,CC(=O)O[C@H]1CC[C@@]2(C)C(CC[C@]3(C)C2CC=C2C4CC(C)(C)CC[C@]4(C)CC[C@]23C)C1(C)C (stereo partly specified),2.83% (inactive)
5,CC(O)/C=C/C1(O)C(C)(C)CC(O)CC1(C)O (stereo unspecified),-1.96% (inactive)
6,COc1cc2c(cc1OC)[C@@H](c1ccc3c(c1)OCO3)C(C)C(C)C2=O (stereo partly specified),-13.6% (inactive)
7,COc1ccc([C@@H]2c3cc(OC)c(OC)cc3C(=O)[C@H](C)C2C)cc1OC (stereo partly specified),-3.53% [at 9.14 µM] (inactive)
8,CN1C(=O)C(=O)N2C(=C[C@]3(c4c[nH]c5ccccc45)c4ccccc4N[C@H]23)C1=O,-6.33% (inactive)
9,COc1cc(/C=C2/C(=O)N(c3ccc(O)cc3C(=O)O)[C@H](c3ccc(O)c(OC)c3)C2C(=O)Nc2ccc(O)cc2C(=O)O)ccc1O (stereo partly specified),-23.1% (inactive)
10,CC(C)[C@]12CC[C@@]3(C)[C@H](C)CC[C@H](O)[C@@]3(CC1)c1cc3c(cc12)[nH]c1ccccc13,-5.28% (inactive)
11,CC1(C)[C@H](Br)CC[C@]23C[C@]4(C)C(=O)CC12C[C@H]34,-20.5% (inactive)
12,C=C[C@]1(C)CC[C@@H]([C@H](C)C(=O)OCC)O1,-31.9% [at 27.4 µM] (inactive)
13,O=C1CC(c2ccc(O)cc2)Oc2cc(O)ccc21 (stereo unspecified),-20.4% (inactive)
14,C[C@@H]1O[C@H](c2c(O)cc(O)c3c(=O)cc(-c4ccc(O)cc4)oc23)[C@H](O)[C@H](O)[C@H]1O,-2.2% (inactive)
15,C=C[C@@]1(C)CC[C@@H]([C@H](C)C(=O)/C=C/C(C)(C)O)O1,-16.7% (inactive)
16,C[C@@H](O)[C@H]1OC(=O)C=C2[C@]3(C)[C@H]4[C@H](OC(=O)[C@@]4(C)[C@@H](O)[C@H]4O[C@H]43)[C@H]3O[C@@]231,6.7% (inactive)
17,C=CC(C)(C)C(=O)[C@@H](C)[C@@H]1CC[C@](C)(C=C)O1,6.22% (inactive)
18,COc1ccc([C@@H]2c3cc(OC)c(OC)cc3C(=O)C(C)C2C)cc1OC (stereo partly specified),-15.8% (inactive)

row,Compound,"activity change, negative = inhibition"
1,C[C@@]12CCC[C@@](C)(C(=O)O)[C@H]1C[C@@H](O)[C@@]13C[C@@H](CC[C@@H]21)[C@](C)(O)C3,14.1% (inactive)
2,COc1cc(/C=C/C(=O)O)ccc1O,-5.38% (inactive)
3,O=C(O)[C@@]12CO[C@@]3(O)C4CCN(CC[C@H]31)[C@H]4c1c2[nH]c2ccccc12,-8.87% (inactive)
4,CC(C)=CCC[C@]12c3cc4c(cc3CC[C@@]1(C)[C@H](C)CC[C@@H]2O)[nH]c1ccccc14,-2.51% (inactive)
5,CCC(C)=C1OC(=O)[C@H](C)[C@H](O)[C@H](Cc2cccnc2)NC(=O)C(NC(=O)c2ncccc2O)C(C)OC1=O (stereo partly specified),-2.69% (inactive)
6,CC1(C)CCC[C@]2(C)[C@@H]1CC[C@@]13C[C@@H](CC[C@H]12)C(C)(O)C3 (stereo partly specified),-11.3% (inactive)
7,C=CC(C)(C)C(=O)[C@@H](C)[C@@H]1CC[C@@](C)(C=C)O1,11.4% (inactive)
8,O=C1CC(c2ccc(O)cc2)Oc2ccccc21 (stereo unspecified),-28.2% (inactive)
9,COC(=O)[C@@]12Oc3cccc(O)c3C(O)=C1C(=O)C[C@H](C)[C@H]2O,3.52% [at 91 µM] (inactive)
10,O=C(O)CC1OC(=O)c2c(O)cccc21 (stereo unspecified),3.89% (inactive)
11,CC(=O)c1c(C)cc2c(c1O)C(=O)c1c(O)cc(O)cc1C2=O,4.1% (inactive)
12,CCCCCCC[C@@H](C/C=C/CCC(=O)NCCc1c[nH]c2ccccc12)OC,-30.3% (inactive)
13,Oc1ccc(/C=C2/c3cc(O)cc(O)c3C(c3ccc(O)cc3)[C@H]2c2cc(O)cc(O)c2)cc1 (stereo partly specified),-8.29% (inactive)
14,C=C1C[C@]23C=CC(=O)[C@@](C)(CCCC(C)C(=O)N[C@@H](CO)C(=O)O)[C@@H]2C[C@@H]1CC3 (stereo partly specified),0.299% (inactive)
15,CNc1ccc(Cl)cc1C(=O)OC[C@]1(C)[C@H]2CC[C@]3(C)[C@@H](C[C@@H](OC)[C@H](C)[C@H]3C3=C(O)C(=O)OC3O)[C@]2(C)CC[C@H]1O (stereo partly specified),-5.13% (inactive)
16,C=C1/C=C\C(CCC)=C\c2csc(n2)C(C)NC(=O)C[C@@]2(CC(=O)O)CCC(=C)[C@H](C1)S2 (stereo partly specified),-15.5% (inactive)
17,OCc1ccc2ocnc2c1,-6.39% (inactive)
18,CCCCCC(=O)N[C@@H](CC(C)C)C(=O)N[C@H](C=O)CCC(=O)O (Hexanoyl-Leu-Glu-aldehyde),5.6% (inactive)
